The list is not random: actives were taken first. Their share in the collection is about 2.5%.
ANO1 block = mouse TMEM16A channel inhibition, primary screen. Q8BHY3. HEK293 TMEM16A/YFP iodide influx fluorescence, ionomycin. normalized B-score (activity score, 25-100; higher = stronger inhibition) at 10 µM. 1.2% of 310,000 active. AID 588511;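 active = ratio plate-corrected score three or more library SD toward inhibition, starting fluorescence score within five deviations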;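 note: score derived from kinetic fluorescence span divided by baseline fluorescence per well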
ANO1 activ = activates or potentiates the mouse TMEM16A chloride channel | 0.3% of 340,000 active | B-score at 10 µM | HEK293 TMEM16A/YFP-H148Q/I152L, iodide quench fluorescence; hits give low values | Q8BHY3;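 active = fluorescence-ratio B-score plate-corrected deviation score at least 3 library SD below zero, with starting fluorescence score within 5 deviations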;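 note: channel opened by trigger with iodide after compound preincubation; score built on the fluorescence ratio of max minus min over baseline; more negative score means more quench and so TMEM16A activation or potentiation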
CHT PAM = allosterically activates the human high affinity choline transporter | Q9GZV3 | CHT-expressing cells, membrane potential dye, choline EC20; hits give high values; LV-AA mutant CHT in HEK293 cells | B-score at 10 µM | 0.49% of 310,000 active | AID 488977;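 active = initial fluorescence not abnormally high and integrated response B-score, plate-corrected, over 3 SD above library mean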
CHT block = human CHT choline transport inhibition. Q9GZV3. CHT-expressing cells, membrane potential dye, choline response; hits give low values. B-score at 10 µM. 0.86% of 310,000 active. AID 488975;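 active = B-score over 3 SD under the library average, and starting fluorescence ratio not unusually high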;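 note: choline stimulus applied at its EC90 after an EC20 pre-addition; B-score computed on integrated fluorescence ratio after choline addition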
PKA-R2B activ = PKA-R2B complex activation. P22694+P31323. activation, % at 11.4 µM. AID 504700. 0.079% of 340,000 active. PKA-R2B holoenzyme dissociation, Cy5-IP20 fluorescence polarization; R2B truncated from residue 108, S112A mutant; 0% DMSO only, 100% 113 µM cGMP;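 active = activation above a cutoff set at the mean over all compounds plus 3 SD, cut at about 18% in these data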;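 note: higher means more holoenzyme dissociation and a rise in polarization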
Target sequence (P31323 whole entry, looked up, other chains not shown, the tested form may be a part): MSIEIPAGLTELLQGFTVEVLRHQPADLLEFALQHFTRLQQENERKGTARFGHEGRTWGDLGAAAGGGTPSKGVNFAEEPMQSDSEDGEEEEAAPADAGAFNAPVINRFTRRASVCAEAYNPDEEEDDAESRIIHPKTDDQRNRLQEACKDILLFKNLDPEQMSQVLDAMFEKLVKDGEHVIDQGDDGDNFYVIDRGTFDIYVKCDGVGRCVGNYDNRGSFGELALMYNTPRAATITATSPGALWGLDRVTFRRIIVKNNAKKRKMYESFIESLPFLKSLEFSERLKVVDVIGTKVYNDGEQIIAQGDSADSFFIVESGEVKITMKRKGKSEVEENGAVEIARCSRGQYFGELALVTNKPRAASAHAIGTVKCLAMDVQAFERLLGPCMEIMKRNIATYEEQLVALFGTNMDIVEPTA
PKA-R1A activ = activators of PKA-R1A complex | P00514+P68181 | PKA-R1A dissociation, Cy5-IP20 fluorescence polarization; scaled: DMSO 0%, 113 µM cGMP 100% | activation, % at 11.4 µM | 0.083% of 340,000 active | AID 504707;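 active = percent activation above the mean of all tested compounds plus 3 SD, cut at about 19% in these data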;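 note: higher means more PKAc released from R1A so a rise in polarization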
CHT activ conf = confirmation of human choline transporter (CHT) activators; shares compounds with CHT PAM; AID 504833; CHT-expressing cells, membrane potential dye fluorescence (FDSS); % of choline EC20–EC90 response window; HEK293 expressing CHT LV-AA mutant; choline added at its EC20; 91% of 2,500 active; activation, % at 10 µM;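 active = primary screen active, with duplicate mean activation above negative control mean plus 3 SD, cut at about 11% in these data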
HEK293 MP dye = activity in parental HEK293 cells lacking CHT; shares compounds with CHT PAM; membrane potential dye fluorescence (FDSS); measured after EC20 choline addition; ratio readout change at 10 µM, hits read low; 62% of 2,500 active; AID 623908;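 active = duplicate-averaged ratio beyond 3 SD from buffer wells, up or down, though filed actives are nearly all decreases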
Numbers stand for hits.

`Brc1ccc(C=Nc2ccc3c(c2)OCCOCCOCCO3)s1` gave ANO1 block inactive, ANO1 activ inactive, CHT PAM inactive, CHT block inactive, PKA-R2B activ inactive and PKA-R1A activ inactive.
Screening Brc1cnc(N2CCCC2)nc1N1CCOCC1 returned ANO1 block inactive, ANO1 activ inactive, CHT PAM inactive, CHT block inactive, PKA-R2B activ inactive, PKA-R1A activ inactive, CHT activ conf 16 and HEK293 MP dye -20.
`CCSc1nnc(NC(=O)CCC2CCCCC2)s1` gave ANO1 block inactive, ANO1 activ inactive, CHT PAM inactive, CHT block inactive, PKA-R2B activ inactive and PKA-R1A activ inactive.
Screening Cc1ccccc1Nc1nc(N)c2ccccc2n1 returned ANO1 block inactive, ANO1 activ inactive, CHT PAM 6.8, CHT block inactive, PKA-R2B activ inactive, PKA-R1A activ inactive, CHT activ conf 11 and HEK293 MP dye -44.
Fc1ccccc1CSCc1nc2ccccc2[nH]1 was read as ANO1 block inactive, ANO1 activ inactive, CHT PAM inactive, CHT block inactive, PKA-R2B activ inactive and PKA-R1A activ inactive.
For Cn1c(=O)c2c(nc(SCCN3CCCCC3)n2C)n(C)c1=O the results were ANO1 block inactive, ANO1 activ inactive, CHT PAM inactive, CHT block inactive, PKA-R2B activ inactive, PKA-R1A activ inactive, CHT activ conf 55.6 and HEK293 MP dye -72.4.
`O=C(O)CCc1nn2cnc3sc4c(c3c2nc1=O)CCCC4` gave ANO1 block inactive, ANO1 activ inactive, CHT PAM inactive, CHT block inactive, PKA-R2B activ inactive, PKA-R1A activ inactive, CHT activ conf 54.3 and HEK293 MP dye -42.6.
Screening CC(C(=O)OCC(=O)Nc1cccc(S(=O)(=O)N(C)C)c1)N1C(=O)c2ccccc2C1=O (configuration not stated) returned ANO1 block inactive, ANO1 activ inactive, CHT PAM inactive, CHT block inactive, PKA-R2B activ inactive and PKA-R1A activ inactive.
Screening Cc1c2ccccc2cc(Cc2ccccc2)[n+]1C returned ANO1 block inactive, ANO1 activ inactive, CHT PAM 6.7, CHT block inactive, PKA-R2B activ inactive, PKA-R1A activ inactive, CHT activ conf 68 and HEK293 MP dye -76.
`O=c1[nH]c(N2CCN(c3ccccc3)CC2)nc2c1CCCC2` gave ANO1 block inactive, ANO1 activ inactive, CHT PAM inactive, CHT block inactive, PKA-R2B activ inactive and PKA-R1A activ inactive.
`O=C(O)c1cc(NC(=O)c2cccc(C(=O)Nc3cc(C(=O)O)cc(C(=O)O)c3)c2)cc(C(=O)O)c1` gave ANO1 block inactive, ANO1 activ inactive, CHT PAM inactive, CHT block inactive, PKA-R2B activ inactive and PKA-R1A activ inactive.
For CCc1ccc(NC(=O)NCCCN2CCCC2=O)cc1 the results were ANO1 block inactive, ANO1 activ inactive, CHT PAM inactive, CHT block inactive, PKA-R2B activ inactive and PKA-R1A activ inactive.
`CCOc1cc(-c2sc(Nc3cc(C)ccc3OC)n[n+]2-c2ccccc2)ccc1OC` gave ANO1 block inactive, ANO1 activ inactive, CHT PAM inactive, CHT block inactive, PKA-R2B activ inactive, PKA-R1A activ inactive, CHT activ conf 44 and HEK293 MP dye inactive.
COc1ccc(C(=O)CSc2nnc(CNC(=O)c3ccco3)n2C)cc1 was read as ANO1 block inactive, ANO1 activ inactive, CHT PAM 6.59, CHT block inactive, PKA-R2B activ inactive, PKA-R1A activ inactive, CHT activ conf 69.4 and HEK293 MP dye -50.9.
For CN1CCN(c2nc3c(c(=O)n(C)c(=O)n3C)n2CCSc2nnnn2-c2ccccc2)CC1 the results were ANO1 block inactive, ANO1 activ inactive, CHT PAM 7.2, CHT block inactive, PKA-R2B activ inactive, PKA-R1A activ inactive, CHT activ conf 52 and HEK293 MP dye -71.
`O=C1CCC(C(=O)OCC(=O)Nc2ccc(Cl)cc2C(F)(F)F)=NN1` gave ANO1 activ inactive, PKA-R2B activ inactive and PKA-R1A activ inactive.
For C[C@H]1CN([C@@H](C)CO)C(=O)CCCn2cc(nn2)CO[C@@H]1CN(C)S(=O)(=O)c1ccc(Oc2ccccc2)nc1 the results were PKA-R2B activ inactive and PKA-R1A activ inactive.
`COc1ccc2nc(C)cc(SCC(=O)N3CCCCC3)c2c1` gave ANO1 block inactive, ANO1 activ inactive, CHT PAM inactive, CHT block inactive, PKA-R2B activ inactive, PKA-R1A activ inactive, CHT activ conf 31.8 and HEK293 MP dye -45.2.
`CCN1CCC2(CC1)Oc1c(OC)cccc1C1CC(c3cccnc3)=NN12` (configuration not stated) gave ANO1 block inactive, ANO1 activ inactive, CHT PAM inactive and CHT block inactive.
Screening O=C1OC(Nc2nc(-c3ccc(F)cc3)cs2)c2ccccc21 (configuration not stated) returned ANO1 block inactive, ANO1 activ inactive, CHT PAM inactive, CHT block inactive, PKA-R2B activ inactive and PKA-R1A activ inactive.
CCOc1ncccc1C(=O)N1CCN(c2cccc(C)c2C)CC1 was read as ANO1 activ inactive, PKA-R2B activ inactive and PKA-R1A activ inactive.
Screening CN(C)Cc1cc(OCc2ccccc2)cc(CN(C)C)c1O returned PKA-R2B activ inactive and PKA-R1A activ inactive.
Cn1nnc2cc(C(=O)Nc3cccnc3)ccc21 was read as ANO1 block inactive, ANO1 activ inactive, CHT PAM 6.69, CHT block inactive, PKA-R2B activ inactive, PKA-R1A activ inactive, CHT activ conf 51.7 and HEK293 MP dye -34.
Screening O=C(NC1CCCCC1)C(c1ccc2ncccc2c1)N(Cc1ccc(F)cc1)C(=O)c1cccs1 (configuration not stated) returned ANO1 block inactive, ANO1 activ inactive, CHT PAM inactive, CHT block inactive, PKA-R2B activ inactive, PKA-R1A activ inactive, CHT activ conf 30.6 and HEK293 MP dye inactive.
Screening CCN1CCCC(Sc2nc3c([nH]2)c(=S)n(C)c(=O)n3C)C1 (configuration not stated) returned ANO1 block inactive, ANO1 activ inactive, CHT PAM inactive, CHT block inactive, PKA-R2B activ inactive, PKA-R1A activ inactive, CHT activ conf 29 and HEK293 MP dye -26.
